3 molecules from PubChem BioAssay AID651871 (Sanford-Burnham Center for Chemical Genomics, 2012) can be followed below.

SMILES strings stand for the structures. “And” between values parts separate entries of the source, which are not always exact repeats. Identical values can stand only once.

In the test the test system is HL-1. Put plainly: protection of cardiomyocytes from stress damage, SAR follow-up, cell-based, panel, H9c2 and HL-1, ATP luminescence, set 2 (AID 651871).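 Also: cells exposed to stressor for 2 h before ATP readout; reference of the scale not given here.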 Particulars: H9c2/HL-1 cardiomyocytes, 2-deoxyglucose stress, with 2-deoxyglucose, run 14, at 79 µM (top of the series).
As to `CCOC(=O)c1cccc(NC(=O)CNC(=O)c2cc(-c3cc(OC)c(OC)c(OC)c3)nc3ccccc23)c1`, the activity (protection/inhibition) is 83.5%. To `COc1ccc2nc(-c3cc(OC)c(OC)c(OC)c3)cc(C(=O)NCC(=O)Nc3ccc(C(C)=O)cc3)c2c1` belongs 66%; to `COc1ccc2c(c1OC)C(=O)N1c3ccccc3C(=O)N(Cc3cccc(Cl)c3Cl)C21` (stereo not drawn), 56.3% and -4.31%.
